Screens from PubChem.
SKKanGAS inh: inhibitors of SKKanGAS S. pyogenes growth in kanamycin (SK-promoter or general growth effect); BacTiter-Glo, 6 h; 300,000 compounds, 1.3% hits; inhibition, % at 7.5 µM;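 active = mean replicate score, as percent of positive control median, at least 50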;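 note: strain carries kanamycin resistance gene driven by streptokinase promoter and grows in 40 µg/ml kanamycin; loss of luminescence reflects streptokinase promoter inhibition or plain growth inhibition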
EBI2 antag: antagonists of human EBI2 receptor. EBI2 beta-arrestin recruitment, luminescence, 7a,25-OHC stimulated. 360,000 compounds, 0.81% hits. inhibition, % at 5 µM; in the data active = inhibition above about 38%;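 note: enzyme fragment complementation signal reports receptor beta-arrestin coupling in cells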
Target sequence (P32249 whole entry, looked up, the tested form may be a part): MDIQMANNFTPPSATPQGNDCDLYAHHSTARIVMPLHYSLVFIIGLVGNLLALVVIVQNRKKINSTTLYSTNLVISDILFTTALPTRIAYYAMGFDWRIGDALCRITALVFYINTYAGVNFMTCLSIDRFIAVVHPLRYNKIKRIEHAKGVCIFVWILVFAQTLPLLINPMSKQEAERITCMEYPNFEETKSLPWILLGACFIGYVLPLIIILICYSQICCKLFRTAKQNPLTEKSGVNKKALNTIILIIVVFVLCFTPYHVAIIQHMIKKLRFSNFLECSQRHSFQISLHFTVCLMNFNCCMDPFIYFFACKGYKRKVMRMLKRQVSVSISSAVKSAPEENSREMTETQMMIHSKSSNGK
TIM10 inh: TIM10 yeast growth inhibition; AID 463195; 330,000 compounds, 1.4% hits; inhibition, % at 10 µM; S. cerevisiae TIM10 strain growth, BacTiter-Glo luminescence, 24 h;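 active = inhibition of 40% or more at the single tested concentration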;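 note: wild-type TIM10 isogenic control strain grown at permissive 25 °C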
PfHsp90 set2: growth inhibition of yeast expressing Plasmodium Hsp90; inhibition, % at 9.4 µM; S. cerevisiae expressing PfHsp90, BacTiter-Glo ATP, 48 h; yeast lacking PDR1 and PDR3 efflux regulators; 310,000 compounds, 0.32% hits;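 active = every replicate shows inhibition above about 80%, whatever the replicate mean, limit read from the data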
tim10-1 inh: growth inhibitors of tim10-1 mutant yeast; 330,000 compounds, 2.2% hits; AID 463190; inhibition, % at 20 µM; S. cerevisiae tim10-1 ts strain growth, BacTiter-Glo, 24 h;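 active = inhibition of at least 40%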;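 note: mutant grown at 25 °C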
tim23-1 inh: tim23-1 yeast growth inhibition; S. cerevisiae tim23-1 growth, BacTiter-Glo luminescence, 24 h; AID 463212; inhibition, % at 20 µM; 330,000 compounds, 1.3% hits;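 active = growth inhibition of the mutant yeast at or above 50%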;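 note: temperature-sensitive mutant grown at 25 °C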
tim10 confirm: confirmation of TIM10 yeast growth inhibitors; 4,600 compounds, 63% hits; AID 463215; shares compounds with TIM10 inh; inhibition, % at 10 µM; S. cerevisiae tim10 strain growth, BacTiter-Glo luminescence, 24 h;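 active = inhibition of yeast growth at or above a set limit in either of two replicates at 10 µM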; note: this counterscreen used the strain with wild-type TIM10
Large screens that a line does not name were inactive (follow-up assays come after a bar, where shown). Rows were chosen to be rich in hits. Some 4.7% of all compounds tested hit in one or more screens of this group.

Fc1ccc(NC(=S)NN=C2CCCCCC2)cc1	TIM10 inh 45 | tim10 confirm inactive
c1ccc2[nH]c(CSc3nc4ccccc4s3)nc2c1	TIM10 inh 68 | tim10 confirm 59
COc1ccc(C/C(N)=N/OC(=O)c2ccc(Cl)cc2)cc1	TIM10 inh 49.1 | tim10 confirm 58.5
Cc1cc2n(n1)SC(Nc1cccc3ccccc13)N2 (configuration not stated)	TIM10 inh 41.8 | tim10 confirm inactive
CC(C)(C)C(=O)OCc1nc(-c2ccc(F)cc2)cs1	TIM10 inh 40.9 | tim10 confirm 39.1
O=C(NC1CCN(Cc2ccccc2)CC1)c1ccccc1OCc1ccccc1Cl	none
CN(C)S(=O)(=O)c1cccc(-c2nnc3n2CCCCC3)c1	none
CCC(C)NC(=O)Cn1cnc2sc(C)c(S(=O)(=O)N3CCCCC3)c2c1=O (configuration not stated)	none
Cc1cc(C)c(S(=O)(=O)N2CCC(C(=O)NCc3ccc(Cl)cc3Cl)CC2)c(C)c1	TIM10 inh 56.1, PfHsp90 set2 127.5 | tim10 confirm 50.6
Cc1ccc(NC(=S)NNC(=S)Nc2cccc(C(F)(F)F)c2)cc1	SKKanGAS inh 88, TIM10 inh 53 | tim10 confirm 48
Cc1ccccc1Nc1nc(Nc2ccccc2C)nc(SC2=NCCS2)n1	TIM10 inh 42.0 | tim10 confirm 45.2
O=C(COC(=O)c1ccccc1-n1cnnn1)c1ccc(F)c(F)c1	none
CC(C)COC(=O)C(C#N)c1nc2ccccc2nc1N1CCN(Cc2ccc3c(c2)OCO3)CC1 (configuration not stated)	TIM10 inh 48.7 | tim10 confirm 38.9
COc1cc(SC)ccc1C(=O)Nc1ncc(Cl)cc1Cl	TIM10 inh 48 | tim10 confirm inactive
COc1ccc(C(=O)NC(=S)NCCc2ccccc2)cc1	none
Fc1ccccc1CSc1ncnc2c1oc1ccccc12	none
On1onc2c3cc(-c4ccccc4)nc3ccc21	TIM10 inh 61.1 (no result: SKKanGAS inh) | tim10 confirm 52.9
Nc1cc(S(=O)(=O)N2CCOCC2)ccc1N1CCCCC1	none (no result: SKKanGAS inh)
CCOC(=O)[C@]12CCCC=C1N(Cc1ccco1)C(=O)[C@H](CC(=O)N1CCCC1)C2	none (no result: SKKanGAS inh, TIM10 inh, PfHsp90 set2, tim10-1 inh, tim23-1 inh)
Cc1ccc(C2CC(c3ccccc3)=NN2c2ccc(S(N)(=O)=O)cc2)cc1 (configuration not stated)	none (no result: SKKanGAS inh, TIM10 inh, PfHsp90 set2, tim10-1 inh, tim23-1 inh)
Cc1ccc(NS(=O)(=O)c2ccc(NC(=O)c3ccc(Br)o3)cc2)c(C)c1	TIM10 inh 41.9 (no result: PfHsp90 set2) | tim10 confirm inactive
O=C(N=C1c2ccccc2CN1c1ccc(F)c(F)c1)c1cccnc1	TIM10 inh 48.6 (no result: SKKanGAS inh) | tim10 confirm inactive
COc1ccc(-c2n[nH]c(C)c2-c2ccc(Cl)cc2)c(O)c1OC	TIM10 inh 42 (no result: PfHsp90 set2) | tim10 confirm 33
c1ccc(Cc2nn3c(C4COc5ccccc5O4)nnc3s2)cc1 (configuration not stated)	none
O=C(/C=C/c1ccccc1)Nc1ccc(C(=O)N2CCCCC2)cc1	TIM10 inh 48 | tim10 confirm inactive
Cc1cc(/C=N/NC(N)=S)c(C)n1-c1ccc(Cl)c(Cl)c1	none
O=c1[nH]cnc2scc(-c3ccccc3)c12	none
O=C1NC[C@H](CCCCN2CCN(CC3CCCCC3)C(=O)C2=O)N(CC2CCCCC2)C1=O	none (no result: SKKanGAS inh, TIM10 inh, PfHsp90 set2, tim10-1 inh, tim23-1 inh)
COCCn1c(SC(C)C(=O)Nc2ccc(N3CCOCC3)cc2)nnc1-c1ccncc1 (configuration not stated)	none
Cc1onc(-c2c(Cl)cccc2Cl)c1C(=O)N1CCN(c2ccccc2)CC1	TIM10 inh 42 | tim10 confirm inactive
COc1ccccc1C(=O)NCCC(=O)NNC(=O)c1ccccc1O	TIM10 inh 96.5 | tim10 confirm inactive
CN(C)S(=O)(=O)c1ccc(-c2csc(N/N=C/c3ccco3)n2)cc1	none
Cc1ccc(S(=O)(=O)N2CCc3ccccc3C2CN2C(=O)c3ccccc3C2=O)cc1 (configuration not stated)	TIM10 inh 43 | tim10 confirm inactive
Cc1ccccc1OCCn1cnc2cc([N+](=O)[O-])ccc2c1=O	TIM10 inh 42.2 | tim10 confirm inactive
O=C(/C=C/c1cc(Br)ccc1O)c1ccco1	TIM10 inh 65.8, PfHsp90 set2 100.6 | tim10 confirm 79.6
Cn1c(SC(C(=O)Nc2ccc(F)cc2)c2ccccc2)nc2ccccc21 (configuration not stated)	TIM10 inh 45.9 | tim10 confirm 43.3
C#CCOCCOCCOCCNc1nc(N2CCN(C(=O)[C@H](CCCCN)n3cc(CN)nn3)CC2)nc(N2CCN(C(=O)[C@H](CCC(=O)O)n3cc([C@@H](N)CCSC)nn3)CC2)n1	none (no result: SKKanGAS inh)
CCC(=O)Nc1ccc2c(c1)C(=O)c1ccccc1C2=O	TIM10 inh 42.0 | tim10 confirm inactive
Cc1ccc2nc(-c3ccc(NS(=O)(=O)c4ccccc4)cc3)sc2c1	none
COc1cc(/C=C(\C#N)C(=O)Nc2ccc(C(=O)O)cc2)ccc1OC(=O)c1cccc(F)c1	none
O=C1C(Nc2cccc(O)c2)=C(N2CCCCC2)C(=O)c2ccccc21	TIM10 inh 45.8 | tim10 confirm 39.6
Cc1ccc(S(=O)(=O)NCc2cccnc2)cc1C(=O)NC1CCCCC1	none (no result: PfHsp90 set2)
COc1ccc(Cc2nc(C)cc(Cl)n2)cc1[N+](=O)[O-]	TIM10 inh 41.9 | tim10 confirm inactive
Cc1ccc(C(C)C)cc1OCCn1cncn1	none
CN(C)CCCn1c(SCC(=O)Nc2nc(-c3cccc(Br)c3)cs2)nc2ccccc2c1=O	SKKanGAS inh 97.0, TIM10 inh 43.2 | tim10 confirm inactive
O=C(CNCc1ccco1)Nc1ccc(Oc2ccccc2)cc1	none
Cc1ccc(S(=O)(=O)NCCSc2nnnn2-c2cc(C)ccc2C)cc1	TIM10 inh 45.2 | tim10 confirm inactive
COCCn1c(=NC(=O)c2ccc(S(=O)(=O)N3CCc4ccccc4C3)cc2)sc2cc(OC)ccc21	none
CCn1c(O)c(/C=C2\C=Nc3ccccc32)sc1=O	TIM10 inh 44.3 | tim10 confirm inactive
O=[N+]([O-])c1ccc(-c2cn(-c3ccccc3F)c(=S)[nH]2)cc1	none
CCCN(CCC)S(=O)(=O)c1ccc(C(=O)Nc2nc(-c3ccccc3)c(C(=O)OCC)s2)cc1	none
O=C(CCC(=O)Nc1nnc(C2CCCCC2)s1)NCc1ccccc1	TIM10 inh 54.8 | tim10 confirm inactive
O=C1c2ccccc2C(c2nnnn2Cc2ccccc2)N1CCc1c[nH]c2ccccc12 (configuration not stated)	none (no result: SKKanGAS inh, TIM10 inh, PfHsp90 set2, tim10-1 inh, tim23-1 inh)
CN(C)S(=O)(=O)Oc1ccc(C(=O)Nc2cccc(Cl)c2)cc1	TIM10 inh 47.1 | tim10 confirm 45.2
COCC(=O)NNC(=O)c1ccccc1OC	none
O=C(Nc1ccc2c(c1)Cc1ccccc1-2)c1ccncc1	TIM10 inh 56.9 | tim10 confirm inactive
COc1ccccc1OC(=O)Cc1cccc2ccccc12	none
CC(C)(C)NC(=O)C(c1cccs1)N(CC1CCCO1)C(=O)c1ccc(-c2ccccc2)[nH]1 (configuration not stated)	TIM10 inh 42 | tim10 confirm inactive
O=C(NCC(c1ccco1)N1CCN(c2ccc(F)cc2)CC1)C(=O)NC1CC1 (configuration not stated)	none
O=C(Cn1c2ccc(F)cc2c2nc3n(c(=O)c21)CCS3)Nc1ccc(Cl)cc1F	TIM10 inh 41.1 | tim10 confirm 33.5
